Assay results from ChEMBL document CHEMBL1157539, “Thousands of chemical starting points for antimalarial lead identification” (Nature, 2010).

Assays:
Assay type in all cases: functional
Plasmodium falciparum [1] = assay: GSK_TCMDC: Inhibition of Plasmodium falciparum 3D7 in whole red blood cells, using parasite LDH activity as an index of growth. Test compounds present at 2uM
Plasmodium falciparum [2] = assay: GSK_TCMDC: Inhibition of Plasmodium falciparum Dd2 in whole red blood cells, using parasite LDH activity as an index of growth. Test compounds present at 2uM
HepG2 = assay: GSK_TCMDC: Percent inhibition of human HepG2 cell line. Test compounds present at 10uM.

SMILES | Inhibition (Plasmodium falciparum [1]) [%] | Inhibition (Plasmodium falciparum [2]) [%] | Inhibition (HepG2) [%]
CN1CCCc2cc(NC(=O)c3cc(-c4ccc(Cl)cc4)cs3)ccc2C1.O=C(O)C(F)(F)F | 100 | 34 | 15
O=c1sn(-c2csc3ccccc23)c2ccccc12 | 94 | 54 | 14
O=C(O)C(F)(F)F.Oc1ccc(CCNc2nc(NCCCOc3ccccc3-c3ccncc3)nc(N3CCNCC3)n2)cc1 | 96 | 0 | 8
Cc1ccc(C(=O)Nc2ccc(OC3CCN(CCC(C)C)C3)c(Cl)c2)cc1.O=C(O)C(F)(F)F (centres undefined) | 83 | 38 | 63
COc1cc(NC(=O)CCCN2CCN(c3cccc(Cl)c3Cl)CC2)ccc1N1CCN(C(C)C)CC1.Cl | 99 | 59 | 31
CCNc1cc(C(=O)N[C@@H](Cc2ccccc2)[C@H](O)CNCc2cccc(OC)c2C)cc(N2CCCCS2(=O)=O)c1.O=CO | 97 | 98 | 8
C=CCN(c1ccc(OC)cc1)S(=O)(=O)c1ccc(Cl)c(C(=O)Nc2cccc(C#N)c2)c1 | 96 | 73 | 6
CCN(CC)CCN(Cc1ccc(-c2ccc(C(F)(F)F)cc2)cc1)C(=O)Cn1c(CCC2CCCCC2)nc(=O)c2ccccc21.O=C(O)C(O)C(O)C(=O)O | 87 | 25 | 32
O=C(N[C@@H](Cc1ccccc1)C(=O)NC1CCCc2ccccc21)c1ccc(O)c(-c2ccc(Cl)c(Cl)c2)c1 (some centres undefined) | 97 | 99 | 0
Br.C=CCN1Cc2c(O)cccc2C(c2ccc(O)c(O)c2)C1 (centres undefined) | 97 | 6 | 0
Cl.O=C(Nc1ccc2c(c1)CNCC2)c1ccc(-c2ccc(Cl)cc2)cc1 | 96 | 28 | 52
CC(C)Cn1ncc2c3c(N)nc(N)nc3ccc21 | 94 | 73 | 63
CCc1ccc(C2CCN(CCCCNC(=O)c3ccc(NC(=O)c4ccc(Cl)cc4)cc3)CC2)c(OCC(=O)OC)c1 | 95 | 12 | 32
CS(=O)(=O)CCCNCc1ccc(-c2cc3c(Nc4ccc(OCc5ccccc5)cc4)ncnc3cn2)o1 | 87 | 16 | 10
CCCCc1cc(NCc2ccncc2)nc(Nc2ccccc2)n1 | 96 | 4 | 0
CN1CCCC(CN2CCN(Cc3cccc(-c4ccc(-c5nc6cc(C(F)(F)F)ccc6[nH]5)cc4)c3)CC2)C1.O=C(O)C(F)(F)F (centres undefined) | 99 | 96 | 100
CN(CCC(O)c1ccc(Cl)c(Cl)c1)CC1CC1C(=O)c1ccccc1 (centres undefined) | 98 | 96 | 11
COc1ccc(CC2(c3ccc(F)cc3)N=C(N)N(CCCc3cccnc3)C2=O)cc1.O=C(O)C(F)(F)F (centres undefined) | 98 | 97 | 12
O=C(Nc1cccc(-c2ccc(-c3nc4ccccc4[nH]3)s2)c1)c1ccncc1 | 92 | 29 | 67
CC1(C)CN2CCCC2c2cc(NC(=O)/C=C/c3ccccc3Cl)ccc21.Cl (centres undefined) | 88 | 76 | 20
O=C(C=Cc1ccc(Cl)c(Cl)c1)NCCCCCN1CCC(CCNC(=O)C(c2ccccc2)c2ccccc2)CC1 | 90 | 43 | 61
Cl.Oc1cccc(-c2nc3cc(C4=NC5CCCCC5N4)ccc3[nH]2)c1 (centres undefined) | 98 | 97 | 0
O=C(NC1CC1)C1CCN(Cc2cc3ccccc3n2Cc2ccc(Cl)cc2)CC1 | 95 | 96 | 16
Cc1cccc2nc(-c3ccc(-c4ccc(NC(=O)Nc5ccc(Cl)cc5)cc4)cc3)[nH]c12 | 100 | 100 | 52
CC(Oc1ccc(NC(=O)c2cccs2)cc1)C(=O)c1ccc(Cl)cc1 (centres undefined) | 92 | 83 | 0
CCCCCN(C(=O)Nc1cc(C(F)(F)F)cc(C(F)(F)F)c1)C(C)c1nc2ccccc2c(=O)n1CC (centres undefined) | 100 | 100 | 0
CCCn1c(=N)c(C(=O)NCCc2ccccc2)cc2c(=O)n3cccc(C)c3nc21 | 100 | 64 | 8
N#Cc1cccc(CN(Cc2ccc(Cl)c(Cl)c2)S(=O)(=O)c2cccc([N+](=O)[O-])c2)c1 | 100 | 73 | 3
